Data taken from PubChem BioAssay (NCI).
About 83,000 compounds went through this panel and 20% of them were active in at least one assay; those are over-represented in the sample as a whole.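 Assay: single dose, 48 h. Readout: percent growth (0 = no net growth; negative = cell death). Active: <10.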 Active and inactive are the calls of the source.

Columns and labels:
Test in all cases: NCI-60 one-dose screen, 48 h (100 = growth as untreated, 0 = no growth, -100 = all killed)
Conditions in all cases: 10 µM unless noted
HCT-15 colon = test system: HCT-15 colon
HT29 colon = test system: HT29 colon
SNB-75 CNS = test system: SNB-75 CNS
SNB-19 CNS = test system: SNB-19 CNS
U251 CNS = test system: U251 CNS
PC-3 prostate = test system: PC-3 prostate
SK-MEL-5 melanoma = test system: SK-MEL-5 melanoma
UACC-62 melanoma = test system: UACC-62 melanoma
LOX IMVI melanoma = test system: LOX IMVI melanoma
SK-MEL-28 melanoma = test system: SK-MEL-28 melanoma
SK-MEL-2 melanoma = test system: SK-MEL-2 melanoma
EKVX NSCLC = test system: EKVX NSCLC
SN12C renal = test system: SN12C renal
UO-31 renal = test system: UO-31 renal
TK-10 renal = test system: TK-10 renal
ACHN renal = test system: ACHN renal
CAKI-1 renal = test system: CAKI-1 renal
A498 renal = test system: A498 renal
CCRF-CEM leukemia = test system: CCRF-CEM leukemia
MOLT-4 leukemia = test system: MOLT-4 leukemia

Measured: growth

O=C(N/N=C/[C@@H](O)[C@H](O)[C@H](O)CO)c1ccc(NC(=O)c2cccnc2)cc1
inactive: HCT-15 colon 103% | HT29 colon 105% | SNB-75 CNS 90.3% | SNB-19 CNS 98.7% | U251 CNS 101% | PC-3 prostate 101% | SK-MEL-5 melanoma 106% | UACC-62 melanoma 99.5% | LOX IMVI melanoma 101% | SK-MEL-28 melanoma 103% | SK-MEL-2 melanoma 120% | EKVX NSCLC 100% | SN12C renal 97.1% | UO-31 renal 82.9% | TK-10 renal 106% | ACHN renal 101% | CAKI-1 renal 96.1% | A498 renal 102% | CCRF-CEM leukemia 98.5% | MOLT-4 leukemia 113%

CCOC(=O)c1c2c(n(-c3ccc(C#N)cc3)c1-c1ccccc1)C=CCC2
inactive: HCT-15 colon 76.9% | HT29 colon 68.2% | SNB-75 CNS 83.9% | SNB-19 CNS 98.4% | U251 CNS 99.7% | PC-3 prostate 70.1% | SK-MEL-5 melanoma 92.8% | UACC-62 melanoma 75% | LOX IMVI melanoma 84% | SK-MEL-28 melanoma 102% | SK-MEL-2 melanoma 79.6% | EKVX NSCLC 93.2% | SN12C renal 101% | UO-31 renal 81.8% | TK-10 renal 96.5% | ACHN renal 86.8% | CAKI-1 renal 76.4% | A498 renal 96.7% | CCRF-CEM leukemia 95.8% | MOLT-4 leukemia 81.2%

NC1=NC(c2cccc(Br)c2)c2sc3ccc(Cl)cc3c2N1 (stereo not given)
inactive: HCT-15 colon 103% | HT29 colon 104% | SNB-75 CNS 75.6% | SNB-19 CNS 97.3% | U251 CNS 103% | PC-3 prostate 88.7% | SK-MEL-5 melanoma 96.5% | UACC-62 melanoma 84.5% | LOX IMVI melanoma 98.8% | SK-MEL-28 melanoma 118% | SK-MEL-2 melanoma 108% | EKVX NSCLC 85.5% | SN12C renal 93.5% | UO-31 renal 62.8% | TK-10 renal 123% | ACHN renal 92.9% | CAKI-1 renal 79.5% | A498 renal 104% | CCRF-CEM leukemia 121% | MOLT-4 leukemia 92.2%

O=c1c2cc(C(F)(F)F)ccc2sc2c(NCCCNCCO)nc3ccccc3c12
inactive: SNB-75 CNS 56.9% | SNB-19 CNS 23.2% | PC-3 prostate 23% | SK-MEL-5 melanoma 38.3% | UACC-62 melanoma 74.8% | SK-MEL-28 melanoma 55.5% | SK-MEL-2 melanoma 84.7% | EKVX NSCLC 67.3% | SN12C renal 36.1% | UO-31 renal 23.2% | A498 renal 21.8%
active: HCT-15 colon -67.2% | HT29 colon -41.4% | U251 CNS -60.6% | LOX IMVI melanoma -95.6% | TK-10 renal -0.0148% | ACHN renal 2.14% | CAKI-1 renal -67.2% | CCRF-CEM leukemia -12.5% | MOLT-4 leukemia -50.1%

CCOC(=O)C1=C(N)Oc2c(sc3c(CC)cccc23)C1c1ccc(F)cc1 (stereo not given)
inactive: HCT-15 colon 22.4% | HT29 colon 40.4% | SNB-19 CNS 35% | U251 CNS 40.6% | PC-3 prostate 26.1% | SK-MEL-5 melanoma 61.1% | UACC-62 melanoma 22% | LOX IMVI melanoma 35% | SK-MEL-28 melanoma 53.8% | SK-MEL-2 melanoma 52.1% | EKVX NSCLC 64.1% | SN12C renal 49.1% | UO-31 renal 36.2% | TK-10 renal 99.1% | ACHN renal 34.1% | CCRF-CEM leukemia 27.6% | MOLT-4 leukemia 64.2%
active: SNB-75 CNS -2.89% | CAKI-1 renal 4.96% | A498 renal -3.69%

COc1ccc(CN2c3ccccc3Sc3ccccc32)c(F)c1
inactive: HCT-15 colon 35.4% | SNB-19 CNS 40.9% | U251 CNS 30% | PC-3 prostate 30.3% | SK-MEL-5 melanoma 25.8% | UACC-62 melanoma 33.1% | LOX IMVI melanoma 52.7% | SK-MEL-28 melanoma 53% | SK-MEL-2 melanoma 30.4% | EKVX NSCLC 51% | SN12C renal 47.1% | UO-31 renal 43% | TK-10 renal 51.1% | ACHN renal 43.4% | CAKI-1 renal 21.5% | MOLT-4 leukemia 22.6%
active: HT29 colon 3.61% | SNB-75 CNS -5.99% | A498 renal -11.6% | CCRF-CEM leukemia 7.16%

CS(=O)(=O)N(c1cc(-c2ccc3ncnc(Nc4ccc(F)c(Cl)c4)c3c2)cnc1Cl)S(C)(=O)=O
active: SNB-75 CNS -4.86% | A498 renal -30.8% | MOLT-4 leukemia 6.91%
inactive: HCT-15 colon 29.5% | HT29 colon 31.5% | SNB-19 CNS 50% | U251 CNS 38.2% | PC-3 prostate 34.8% | SK-MEL-5 melanoma 31.3% | UACC-62 melanoma 10.3% | LOX IMVI melanoma 32.2% | SK-MEL-28 melanoma 23.5% | SK-MEL-2 melanoma 27.3% | EKVX NSCLC 26.3% | SN12C renal 31.6% | UO-31 renal 17.1% | TK-10 renal 19% | ACHN renal 35.5% | CAKI-1 renal 31.9% | CCRF-CEM leukemia 18.4%

CC(=O)CC[C@H]1C(=O)N[C@@H](C(C)C)C(=O)N[C@@H](Cc2cc(O)cc(F)c2)C(=O)N2CCC[C@H](N2)C(=O)O[C@H](/C(C)=C/C=C/C(=O)OC(C)(C)C)C/C=C/C=C/[C@H](O)[C@H](C)[C@H]1O
inactive: HCT-15 colon 26.6% | HT29 colon 29.6% | SNB-75 CNS 54.6% | SNB-19 CNS 70% | U251 CNS 43.3% | PC-3 prostate 48.6% | SK-MEL-5 melanoma 51% | UACC-62 melanoma 52.4% | LOX IMVI melanoma 48.6% | SK-MEL-28 melanoma 59.4% | SK-MEL-2 melanoma 62.3% | EKVX NSCLC 71.3% | SN12C renal 53.7% | UO-31 renal 56.2% | TK-10 renal 62.6% | ACHN renal 62.6% | CAKI-1 renal 57.4% | A498 renal 82.3% | CCRF-CEM leukemia 46.3% | MOLT-4 leukemia 49.5%

O=C(CCN1C(=O)/C(=C/c2ccc(O)cc2)SC1=S)Nc1ccc(Cl)cc1
active: UO-31 renal 6.22%
inactive: HCT-15 colon 91.2% | HT29 colon 108% | SNB-75 CNS 90.4% | SNB-19 CNS 89.7% | U251 CNS 96.5% | PC-3 prostate 88.1% | SK-MEL-5 melanoma 99.2% | UACC-62 melanoma 83.3% | LOX IMVI melanoma 97.8% | SK-MEL-28 melanoma 99.2% | SK-MEL-2 melanoma 108% | EKVX NSCLC 95.8% | SN12C renal 91.7% | TK-10 renal 108% | ACHN renal 84% | CAKI-1 renal 92.5% | A498 renal 95% | CCRF-CEM leukemia 46.7% | MOLT-4 leukemia 84.7%

CCOC(=O)c1c(C)nc2c(c1N)CC(=O)N2Cc1ccc(F)cc1
inactive: HCT-15 colon 95.9% | HT29 colon 90% | SNB-75 CNS 95% | SNB-19 CNS 97.1% | U251 CNS 91.2% | PC-3 prostate 80% | SK-MEL-5 melanoma 92.9% | UACC-62 melanoma 90.1% | LOX IMVI melanoma 93.5% | SK-MEL-28 melanoma 111% | SK-MEL-2 melanoma 92.6% | EKVX NSCLC 94.9% | SN12C renal 93.2% | UO-31 renal 88.6% | TK-10 renal 97.3% | ACHN renal 95.7% | CAKI-1 renal 92.9% | A498 renal 64.1% | CCRF-CEM leukemia 85.3% | MOLT-4 leukemia 85%

C/C(=N/NC(N)=S)c1sc(Nc2cccc(Cl)c2)nc1C
inactive: HCT-15 colon 57.8% | HT29 colon 79% | SNB-75 CNS 120% | SNB-19 CNS 87.9% | U251 CNS 89.8% | PC-3 prostate 74.8% | SK-MEL-5 melanoma 87.1% | UACC-62 melanoma 92.9% | LOX IMVI melanoma 63.6% | SK-MEL-28 melanoma 94.8% | SK-MEL-2 melanoma 86.6% | EKVX NSCLC 74.1% | SN12C renal 76.1% | UO-31 renal 35.7% | TK-10 renal 86.7% | ACHN renal 80.5% | CAKI-1 renal 63.8% | A498 renal 81.4% | CCRF-CEM leukemia 82.4% | MOLT-4 leukemia 50%

CCCCOc1ccc(/C=N/NC(N)=S)cc1
inactive: HCT-15 colon 55.7% | HT29 colon 61.5% | SNB-75 CNS 72.9% | SNB-19 CNS 89.8% | U251 CNS 89.9% | PC-3 prostate 81% | SK-MEL-5 melanoma 95.7% | UACC-62 melanoma 75.5% | LOX IMVI melanoma 94.2% | SK-MEL-28 melanoma 96.5% | SK-MEL-2 melanoma 85.1% | EKVX NSCLC 85.9% | SN12C renal 67.5% | UO-31 renal 43.7% | TK-10 renal 77.3% | ACHN renal 92.3% | CAKI-1 renal 83.7% | A498 renal 79.4% | CCRF-CEM leukemia 37.4% | MOLT-4 leukemia 46%

Cc1cc(Cl)ccc1NS(=O)(=O)c1ccc(-c2cnc(C3CC3)o2)cc1
active: HT29 colon 5.04% | SNB-75 CNS -2.31% | A498 renal -5.2% | MOLT-4 leukemia 2.78%
inactive: HCT-15 colon 14.1% | SNB-19 CNS 22.8% | U251 CNS 24.8% | PC-3 prostate 26.6% | SK-MEL-5 melanoma 20.4% | UACC-62 melanoma 26.7% | LOX IMVI melanoma 22.4% | SK-MEL-28 melanoma 49.1% | SK-MEL-2 melanoma 80.4% | EKVX NSCLC 32.4% | SN12C renal 46.7% | UO-31 renal 45.8% | TK-10 renal 66.9% | ACHN renal 27.5% | CAKI-1 renal 43.4% | CCRF-CEM leukemia 22%

N#Cc1c(-c2ccccc2)nc(SCC(=O)Nc2nc(-c3ccc(Cl)cc3)cs2)[nH]c1=O
inactive: HCT-15 colon 104% | HT29 colon 93.3% | SNB-75 CNS 84.3% | SNB-19 CNS 101% | U251 CNS 95.3% | PC-3 prostate 91.6% | SK-MEL-5 melanoma 97.9% | UACC-62 melanoma 88.4% | LOX IMVI melanoma 100% | SK-MEL-28 melanoma 101% | SK-MEL-2 melanoma 92.3% | EKVX NSCLC 106% | SN12C renal 104% | UO-31 renal 83.2% | TK-10 renal 110% | ACHN renal 103% | CAKI-1 renal 89% | A498 renal 87.7% | CCRF-CEM leukemia 92.2% | MOLT-4 leukemia 89.8%
